Rows were chosen to be rich in hits. Some 2.1% of all compounds tested hit in one or more screens of this group.
TDP43 rescue: qHTS of TDP-43 Inhibitors | TDP-43 expressing yeast growth rescue, BacTiter-Glo, 24 h | Potency, µM (series often up to 46.1 µM), without a hit: top-dose growth rescue (activation), actives largely listed as activators | actives 1.8% (n = 410,000) | AID 652104, 2013; further: % of control where 0% means no effect; nearly all actives have a fitted effect of over 50% in size
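Yeast expressing TDP-43 (pregrown in raffinose, seeded at OD600=0.02 in galactose medium) exposed to compounds 24 hr at 30 deg C. Growth read by BacTiter-Glo luminescence; rescue of toxicity appears as increased signal.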
FUS suppressor: qHTS for Suppressors of FUS Proteinopathy: Primary screen using FUS-linked yeast assay; AID 1347120, 2019; Potency, µM (titrated, usually from 76.6 µM), actives largely listed as activators; S. cerevisiae FUS-expressing, growth rescue, OD600, 24 h; actives 0.24% (n = 390,000);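 further: plate controls were DMSO vehicle for no effect and reference control for full effect; nearly all actives have a fitted effect of over 55% in size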
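Read-out: OD at 600 nm after 24hr at 30C, reporting rescue of FUS-induced yeast toxicity. Cells at OD 0.005 in galactose (2%) minimal medium; compounds tested in a dilution series; CP55940 titration from 92uM final as control.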
Abeta yeast res: qHTS for compounds that reverse cellular toxicity of Amyloid beta (A-beta) peptide in yeast: Primary Screen. yeast expressing A-beta42, growth rescue, OD600, 48 h; response scale: 0% DMSO, 100% iron-clioquinol control. actives 0.063% (n = 410,000). Potency, µM (titrated, usually from 46.1 µM), most hits filed as activators. AID 1347071, 2019; further: nearly all actives have a fitted effect of over 55% in size
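Yeast A-beta toxicity model in growth medium with pinned compounds, 48 h at 30 C; growth read as absorbance at 600 nm. Normalized to FeCl3/clioquinol equimolar mix (positive) and DMSO (negative).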
aSyn yeast inh: qHTS of alpha-syn Inhibitors; actives 0.14% (n = 370,000); Potency, µM (doses to about 46.1 µM), for inactives: top-dose growth rescue (activation), actives largely listed as activators; AID 652106, 2013; Yeast expressing alpha-synuclein, growth rescue, BacTiter-Glo, 24 h; further: % of control where 0% means no effect; nearly all actives have a fitted effect of over 65% in size
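Screening used galactose-induced yeast with toxic alpha-synuclein levels, exposed to compound for 24 hr at 30 deg C. Cell growth, read with BacTiter-Glo luminescence, gave the measured signal.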
* marks the source's active call; other numbers are inactive results; i = inactive; ? = inconclusive; / = no result given; [ ] = remark or other dose. The call rests on the fitted dose curve; in most records, active means well fitted curve in the direction sought with a large enough effect; inconclusive means small, poorly fitted or top-dose-only effect, or another doubt; inactive means no such curve, though single readings can be large; an effect the other way counts as inactive or inconclusive. Potency means the concentration at half of the fitted maximal effect.

SMILES	TDP43 rescue	FUS suppressor	Abeta yeast res	aSyn yeast inh
COc1ccc(/C(O)=C/C(=O)C(=O)Nc2c(C)n(C)n(-c3ccccc3)c2=O)cc1	0.0%	28.2µM*	i	0.2%
CC1CN(C(=O)c2cccc(COc3ccccc3Cl)c2)CC(C)O1 (stereo not given)	-21.2%[0.397 µM]	i	i	1.1%
O=C(CCOc1ccccc1)NO	/	/	/	1.7%
CCOc1ccc(C(=O)N2CCc3ccccc32)cc1	11.1%	i	i	-4.2%
O=C(NNc1nc2cc3c(cc2s1)OCO3)c1cccc(F)c1	5.62µM*	i	i	9.0%
CCCCOc1ccc(CNC(=O)CCCN2C(=O)CSc3c2c(C)nn3-c2ccccc2)cc1	28.2µM*	?	i	/
N#Cc1ccccc1CSc1nc2ccsc2c(=O)n1Cc1ccccn1	?	i	i	14.1%
O=c1c2cc3c(nc2ncn1Cc1ccccc1F)CCCC3	8.8%	i	i	/
COc1ccc([C@H]2Cc3cccc(O)c3C(=O)O2)cc1O	11.2µM*	i	i	7.7%
COc1cccc(C(=O)NC(=S)Nc2ccccc2N2CCOCC2)c1	12.6µM*	/	i	15.7%
N#Cc1c(-c2cccc([N+](=O)[O-])c2)nc2n(c1=O)CCS2	11.2µM*	i	?	1.8%
O=C(COc1c(Br)cc(Br)c2cccnc12)N1CCCCC1	15.0%	i	i	7.4%
COc1ccc(-c2[nH]ncc2C(=O)NCc2ccccc2OC)cc1	15.0%	i	i	/
COc1ccc(C(=O)NC(=S)Nc2ccccc2N2CCCCC2)cc1[N+](=O)[O-]	15.8µM*	?	?	-0.8%
O=C1c2ccccc2C(=O)c2c1cccc2N1CCCC1	14.1µM*	/	i	-22.7%
COc1ccc(NC(=O)c2cc(-c3cc(F)ccc3OC)n[nH]2)c(OC)c1	20µM*	i	i	-17.3%
CCOc1ccccc1N(CC(=O)Nc1ccc(OC)c(Cl)c1)S(=O)(=O)c1ccccc1	10.9%	i	i	0.8%
S=C(NCc1ccco1)NCc1ccco1	-9.1%	/	i	-29.4%
CC(=O)N1CCCN(C(=O)CN2C(=O)CC(C)(C)S(=O)(=O)c3ccccc32)CC1	/	i	/	/
O=C(NC1CCCC1)C(c1ccncc1)N(CCCN1CCOCC1)C(=O)c1ccc(-c2ccccc2)[nH]1 (stereo not given)	-7.2%	i	i	0.9%
CCOc1cccc(NC(=O)C2CC(=O)N(C)C(=Nc3ccc(F)cc3)S2)c1 (stereo not given)	25.1µM*	i	15.8µM*	/
CC(C)COc1ccc(C(=O)N(Cc2ccc(N(C)C)cc2)Cc2ccco2)cc1	14.7%	i	i	/
Nc1nc(SCC(=O)N2N=C3/C(=C/c4ccco4)CCCC3C2c2ccco2)n[nH]1 (stereo not given)	1.2%	i	i	-1.5%
O=C(Nc1nc(-c2ccccn2)cs1)C1COc2ccccc2O1 (stereo not given)	?	i	i	?
CC(=O)c1cccc(-c2ccnc3c2CC(C(=O)Nc2ccc(F)c(Cl)c2)O3)c1 (stereo not given)	?	?	i	?
SMILES	TDP43 rescue	FUS suppressor	Abeta yeast res	aSyn yeast inh
Clc1nnc(NC2CCCCC2)c(Cl)c1Cl	22.4µM*	i	i	?
O=C(NCC1CCCO1)c1cc2ccccc2[nH]1 (stereo not given)	13.0%	i	i	-8.5%
CCOc1cc(/C=C2\C(=O)ON=C2c2ccccc2)ccc1OC	12.6µM*	i	i	14.8%
COc1ccc(OC)c(NC(=O)c2csc(Cl)c2OC)c1	20µM*	?	i	5.6%
CN(C)c1nc(Nc2ccc(Cl)cc2)nc(OCC#N)n1	11.2µM*	i	i	0.2%
O=C(Cn1nc(-c2ccco2)ccc1=O)Nc1cc(Cl)ccc1Cl	12.6µM*	i	i	13.1%
Cn1ncc(Cl)c1C(=O)N1CCN(c2cccc(Cl)c2)CC1	14.1µM*	i	i	17.7%
O=C(/C=C/c1ccccc1[N+](=O)[O-])OCC(=O)c1ccccc1	20µM*	i	i	10.1%

Source: PubChem BioAssay (National Center for Advancing Translational Sciences (NCATS))
